{"source": "PubChem BioAssay AID686979", "about": "(National Center for Advancing Translational Sciences (NCATS), 2013)", "note": "About 50,000 (12%) of roughly 420,000 compounds were called active. Inconclusive results (about 26%) are left out. The entries come from a sample that favours actives as a whole. Where a call stands in place of a potency, no number is given. Unmarked numbers belong to inactive results. Calls come from the whole dose curve; as a rule, active = well fitted inhibition curve with a large enough effect; inconclusive = small, poorly fitted or top-dose-only effect; inactive = flat fitted curve, though single readings scatter. Potency is the fitted concentration of half-maximal effect."}
{"test": "qHTS for Inhibitors of human tyrosyl-DNA phosphodiesterase 1 (TDP1): qHTS in cells in presence of CPT; note: nearly all actives have a fitted effect of over 55% in size", "settings": "chicken DT40 Tdp1-/-;hTDP1 cells + 20 nM CPT, ATP luminescence, 48 h; series mostly up to 46.2 µM", "procedure,_shortened": "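Cell growth measured by CellTiter-Glo luminescence after a minimum 48 h, 37 C compound exposure with 20 nM CPT in Tdp1-knockout DT40 cells stably expressing hTDP1, seeded 400/well; qHTS titration format.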"}
{"smiles": "CC(=O)Nc1ccc(NC(=O)[C@@H](NC(=O)c2cccc(C)c2)C(C)C)cc1", "Potency": "inactive"}
{"smiles": "O=C(NC(Cc1ccccc1)C(=O)N1CCCC(C(F)(F)F)C1)c1ccccc1", "note": "(centres undefined)", "Potency": "inactive"}
{"smiles": "CCOc1ccc(C(O)Cn2c(=N)n(CCN3CCCCC3)c3ccccc32)cc1", "note": "(centres undefined)", "Potency": "20.6 µM (active)"}
{"smiles": "CCC(=O)Nc1nc2ccccc2n1Cc1ccccc1C", "Potency": "14.6 µM (active)"}
{"smiles": "CN=C1SC(CC(=O)Nc2ccc(C(=O)O)cc2)C(=O)N1C", "note": "(centres undefined)", "Potency": "inactive"}
{"smiles": "CCOc1ccc(S(=O)(=O)N2CCC(C(=O)NCc3ccccn3)CC2)cc1Cl", "Potency": "inactive"}
{"smiles": "COc1cc(OC)cc(-c2c(C#Cc3ccsc3)c3cc(-c4ccc(OC)cc4F)ccc3n2C)c1", "Potency": "inactive"}
{"smiles": "CN(C(=O)c1ccc(NC(=O)Cc2cccc(NC(=O)C3CCN(C(=O)c4ccccc4)CC3)c2)cc1)C1CC1", "Potency": "inactive"}
{"smiles": "COC(=O)C1=C(Nc2ccc(OC)cc2)C=C(C)C(C(=O)OC)C1c1ccc(C)cc1", "note": "(centres undefined)", "Potency": "16.4 µM (active)"}
{"smiles": "COc1ccc(C2c3c(oc4ccccc4c3=O)C(=O)N2Cc2ccc3c(c2)OCO3)cc1", "note": "(centres undefined)", "Potency": "inactive"}
{"smiles": "CC(=O)c1ccc(N2CCN(C(=O)CCc3ccccc3)CC2)cc1", "Potency": "inactive"}
{"smiles": "O=C(Nc1ccc([N+](=O)[O-])cc1)OCCc1ccccn1", "Potency": "inactive"}
{"smiles": "Cc1c(-c2cccc(NC(=O)C(C)(C)C)c2)nc2ncccn12", "Potency": "inactive"}
{"smiles": "O=C(CSc1n[nH]c(-c2cccnc2)n1)Nc1ccc(Cl)cc1", "Potency": "inactive"}
{"smiles": "CCOC(=O)c1c(NC(=O)/C=C/c2ccco2)sc(C)c1C", "Potency": "inactive"}
{"smiles": "CCC(C)NC(=O)C1c2ccccc2Oc2ccccc21", "note": "(centres undefined)", "Potency": "inactive"}
{"smiles": "COc1ccc(S(=O)(=O)c2c[nH]c(=S)[nH]c2=O)cc1Cl", "Potency": "inactive"}
{"smiles": "CCc1ccccc1NC(=O)c1cc(-c2ccc3c(c2)OCO3)on1", "Potency": "inactive"}
{"smiles": "O=C(Cc1ccccc1)Nc1ccc(C(=O)Nc2ccccc2C(=O)O)cc1", "Potency": "inactive"}
{"smiles": "CCN1CCN(C(=O)N[C@@H](C(=O)N[C@@H]2C(=O)N3C(C(=O)O)=C(CSc4nnnn4C)CS[C@H]23)c2ccc(O)cc2)C(=O)C1=O", "Potency": "inactive"}
{"smiles": "Cc1nc2cccnc2nc1C", "Potency": "inactive"}
{"smiles": "C[C@H](CO)N1C[C@H](C)[C@@H](CN(C)S(=O)(=O)c2ccc(F)cc2)Oc2c(NC(=O)Nc3ccccc3)cccc2C1=O", "Potency": "inactive"}
{"smiles": "CCOc1cccc(/C=N/NC(=S)NCCN2CCOCC2)c1O", "Potency": "4.11 µM (active)"}
{"smiles": "COc1cccc(C(=O)NCCSc2ccc(Br)cc2)c1", "Potency": "inactive"}
{"smiles": "CCc1ccc(NC(=O)COC(=O)c2cccs2)cc1", "Potency": "inactive"}
{"smiles": "CC(=O)c1ccc(N2CCN(CC(O)c3ccccc3)CC2)cc1", "note": "(centres undefined)", "Potency": "inactive"}
{"smiles": "Cc1cccc(C(=O)N2CCC(c3nc4ccccc4s3)CC2)c1", "Potency": "inactive"}
{"smiles": "CN1CCN(S(=O)(=O)c2cccc(C(=O)O)c2)CC1", "Potency": "inactive"}
{"smiles": "O=C(c1ccc(Oc2ccc(Cl)cc2)c([N+](=O)[O-])c1)N1CCCC1", "Potency": "13 µM (active)"}
{"smiles": "COc1cc(S(=O)(=O)Nc2ncn[nH]2)ccc1Cl", "Potency": "inactive"}
{"smiles": "O=Nc1c(O)cc(O)c2ccccc12", "Potency": "inactive"}
{"smiles": "COC(=O)c1ccc(NC(=O)c2cc(Cl)ccc2OC)cc1", "Potency": "inactive"}
{"smiles": "COc1cccc(C(O)c2nc3ccccc3n2C)c1", "note": "(centres undefined)", "Potency": "inactive"}
{"smiles": "COc1ccc(OCCCON2C(=O)c3ccccc3C2=O)cc1", "Potency": "inactive"}
{"smiles": "Cc1ccccc1C(=O)Nc1ccc(N2CCCCCC2)cc1", "Potency": "14.6 µM (active)"}
{"smiles": "Brc1ccc(-c2noc(-c3ccccc3)n2)o1", "Potency": "inactive"}
{"smiles": "O=C(N/C(=C\\c1ccc(O)cc1)C(=O)N1CCCCC1)c1ccccc1", "Potency": "inactive"}
{"smiles": "Cc1ccc(OCC(=O)Nc2ccc(NC(=O)c3cccs3)cc2)c(C)c1", "Potency": "inactive"}
{"smiles": "Cc1nn(C)c(C)c1C(C)NC(=O)c1ccc(OC2CCN(Cc3ccccn3)CC2)cc1", "note": "(centres undefined)", "Potency": "inactive"}
{"smiles": "COc1ccc(CCNC(=O)c2ccc(CS(=O)(=O)c3ccc(Br)cc3)o2)cc1OC", "Potency": "20.6 µM (active)"}
{"smiles": "CC(=O)c1ccc(N2CCN(C(=O)CCNC(=O)Cn3ccc4ccccc4c3=O)CC2)cc1", "Potency": "inactive"}
{"smiles": "COc1ccccc1CNS(=O)(=O)CC12CCC(CC1=O)C2(C)C", "note": "(centres undefined)", "Potency": "inactive"}
{"smiles": "NC(=O)c1ccc(Nc2ccc3nonc3c2[N+](=O)[O-])cc1", "Potency": "inactive"}
{"smiles": "CCN(CC(=O)NCc1ccc(Cl)cc1)C(=O)CSc1ccccc1", "Potency": "inactive"}
{"smiles": "COc1ccc(CCN2C(=O)C3CC=C(C)CC3C2=O)cc1OC", "note": "(centres undefined)", "Potency": "inactive"}
{"smiles": "COC(=O)[C@@]1(Cc2ccc(OC)cc2)[C@H]2c3cc(C(=O)N4CCCC4)n(Cc4ccc(OC(F)(F)F)cc4)c3C[C@H]2CN1C(=O)c1ccccc1", "Potency": "16.4 µM (active)"}
{"smiles": "Cc1ccc2nnn(Cc3cccc(C(C)(C)C)c3O)c2c1", "Potency": "20.6 µM (active)"}
{"smiles": "Cc1ccc(S(=O)(=O)n2nc(C)c(S(=O)(=O)N3CCCCCC3)c2C)cc1", "Potency": "inactive"}
{"smiles": "CCOc1ccc(CCN2C(=O)c3cccnc3C2=O)cc1OCC", "Potency": "inactive"}
{"smiles": "O=C(Nn1cc(C(=O)N2CCN(c3ccccc3F)CC2)c2ccccc2c1=O)c1cnccn1", "Potency": "14.6 µM (active)"}
{"smiles": "CCOc1ccc(NC(=O)c2cccc3c2C(=O)N(CC2CCCO2)C3)cc1", "note": "(centres undefined)", "Potency": "inactive"}
{"smiles": "O=S(=O)(c1ccc(Br)cc1)c1nc(-c2ccccc2)oc1N1CCOCC1", "Potency": "inactive"}
{"smiles": "COc1ccc(C(=O)NCC[N+](C)(C)C)cc1", "Potency": "inactive"}
{"smiles": "CC(C)Oc1ccc(/C=C(\\NC(=O)/C=C/c2ccco2)C(=O)NCCc2nc3ccccc3[nH]2)cc1", "Potency": "18.4 µM (active)"}
{"smiles": "COc1cccc(/C=N/Nc2ncc(C(F)(F)F)cc2Cl)c1O", "Potency": "4.61 µM (active)"}
{"smiles": "O=C(NCc1ccccn1)Nc1ccc(Cl)cc1", "Potency": "inactive"}
{"smiles": "Cc1nnc(SCC(=O)NC(=O)NC2CCCC2)n1N", "Potency": "inactive"}
{"smiles": "COc1ccc(/C=C(\\NC(=O)c2ccc(OC)c(OC)c2)C(=O)NCCc2c[nH]c3ccccc23)cc1", "Potency": "inactive"}
{"smiles": "CC(=O)c1ccc(S(=O)(=O)NCc2nnnn2-c2ccccc2)cc1", "Potency": "inactive"}
{"smiles": "N#CC1(NC(=O)COC(=O)CCN=C2NS(=O)(=O)c3ccccc32)CCCCC1", "Potency": "inactive"}
{"smiles": "Cn1nc(-c2ccccc2)c(CO)c1Sc1ccccc1", "Potency": "inactive"}
{"smiles": "Cc1ccc(C=O)cc1Cl", "Potency": "inactive"}
{"smiles": "COc1ccc(Cl)cc1CSc1ncn[nH]1", "Potency": "inactive"}
{"smiles": "CCCCc1cc2c(s1)CCCC/C2=N/O", "Potency": "inactive"}
{"smiles": "Cc1ccc(Nc2ccc(C(N)=O)cc2[N+](=O)[O-])cc1", "Potency": "inactive"}
{"smiles": "CCOc1ccc2nc(C(=O)N3CCCC(C)C3)sc2c1", "note": "(centres undefined)", "Potency": "inactive"}
{"smiles": "CC1Cc2ccccc2N1S(=O)(=O)c1c(N)n(C)c(=O)n(C)c1=O", "note": "(centres undefined)", "Potency": "inactive"}
{"smiles": "Cc1cc(NC(=O)CN2C(=O)NC(CC(C)C)C2=O)no1", "note": "(centres undefined)", "Potency": "inactive"}
{"smiles": "COCCN(CCOC)S(=O)(=O)NC[C@H]1O[C@@H](n2cnc3c(N)ncnc32)[C@H](O)[C@@H]1O", "Potency": "inactive"}
{"smiles": "O=C1Nc2ccc([N+](=O)[O-])cc2C1=Nc1cccc(CO)c1", "Potency": "16.4 µM (active)"}
{"smiles": "O=C(c1ccco1)N1CCN(C(=S)Nc2cc(F)cc(F)c2)CC1", "Potency": "inactive"}
{"smiles": "Clc1ccc(Cl)c(Oc2ccc(Oc3nc(Cl)ccc3Cl)cc2)n1", "Potency": "inactive"}
{"smiles": "O=C(O)C#Cc1cccc2ccccc12", "Potency": "inactive"}
{"smiles": "Cc1cccc(NC(=O)CSc2nc3c(c(=O)[nH]2)CCC3)c1C", "Potency": "inactive"}
{"smiles": "CCN(C(=O)Cn1cnc2sc(C)c(S(=O)(=O)N3CCN(c4ncccn4)CC3)c2c1=O)c1ccccc1F", "Potency": "inactive"}
{"smiles": "CC(=O)Nc1ccc(NC(=O)CCN2C(=O)C3CC=CCC3C2=O)cc1", "note": "(centres undefined)", "Potency": "inactive"}
{"smiles": "Cc1ccc(NC(=O)CN2CCc3ccccc3C2)cc1", "Potency": "inactive"}
{"smiles": "CCCC(=O)NC(C)C(c1cccs1)N1CCN(c2ccccc2)CC1", "note": "(centres undefined)", "Potency": "inactive"}
{"smiles": "C/C(=N\\NC(=O)c1cc(-c2ccc(O)cc2)nc2ccccc12)c1cccnc1", "Potency": "20.6 µM (active)"}
{"smiles": "CC(C)(C)CC(=O)Nc1nnc(SCC(=O)NCc2cccs2)s1", "Potency": "inactive"}
{"smiles": "CC(NC(=O)c1cc(Sc2ccc(F)cc2F)nc2ccccc12)c1ccccc1", "note": "(centres undefined)", "Potency": "13 µM (active)"}
{"smiles": "O=C(CN1Cc2ccccc2OC(c2ccccc2)C1)N1CCCCC1c1cccnc1", "note": "(centres undefined)", "activity change, negative = growth inhibition": "-0.761% [at 9.04 µM]"}
{"smiles": "O=C(NNC(=O)c1ccccc1O)c1ccccc1O", "Potency": "5.17 µM (active)"}
{"smiles": "COc1ccccc1NC(=O)N1CCCC1C(=O)NCc1cccs1", "note": "(centres undefined)", "Potency": "inactive"}
{"smiles": "CCOC(=O)CCC(NC(=O)c1ccc(CNc2nc3cc(C(F)(F)F)ccc3nc2C(=O)OCC)cc1)C(=O)OCC", "note": "(centres undefined)", "Potency": "inactive"}
{"smiles": "COc1ccc(Nc2ncc(F)c(N3CCOCC3)n2)cc1", "Potency": "20.6 µM (active)"}
{"smiles": "CC[C@]1(c2ccccc2OC)C(=O)N(C(=O)OC)N1C(=O)OC", "Potency": "20.6 µM (active)"}
{"smiles": "Cc1n[nH]c(=O)n1-c1ccc(C(C)C)cc1", "Potency": "inactive"}
{"smiles": "O=[N+]([O-])c1ccc(Oc2ccc(F)cc2Br)c2ccncc12", "Potency": "18.4 µM (active)"}
{"smiles": "COc1ccc(N2CCC(CNC(=S)Nc3c(C)cccc3C)C2)cc1", "note": "(centres undefined)", "Potency": "23.1 µM (active)"}
{"smiles": "O=C(Nc1ccc(Cl)cc1)c1csc([C@@H]2O[C@H](CO)[C@H](O)[C@H](O)[C@H]2O)n1", "Potency": "inactive"}
{"smiles": "COc1ccc(Cn2c(=O)c3oc4ccccc4c3n(CC(=O)Nc3ccc(F)cc3F)c2=O)cc1", "Potency": "inactive"}
{"smiles": "Clc1ccccc1CSc1nncn2c1cc1occc12", "Potency": "inactive"}
{"smiles": "COC(=O)C1CCN(C(=O)COC(=O)c2cc(S(=O)(=O)N3CCOCC3)ccc2C)CC1", "Potency": "inactive"}
{"smiles": "O=S(=O)(Nc1ccc2ccccc2c1)N1CCCCC1", "Potency": "inactive"}
{"smiles": "COc1cc(NC(=S)N2CCCC(C)C2)c(OC)cc1Cl", "note": "(centres undefined)", "Potency": "inactive"}
{"smiles": "CSc1ncccc1C(=O)Nc1ccc2c(c1)OCO2", "Potency": "inactive"}
{"smiles": "COC(=O)c1ccc(NCc2cc(O)ccc2O)cc1", "Potency": "4.61 µM (active)"}
{"smiles": "COc1cccc(CN2CCN(Cc3ccc4cccc(F)c4n3)CC2CCO)c1", "note": "(centres undefined)", "Potency": "inactive"}
{"smiles": "O=C(CSc1nc2nccnc2c(=O)n1CCc1c[nH]c2ccccc12)Nc1ccccc1F", "Potency": "10.3 µM (active)"}
{"smiles": "CN1CCn2cnc(C(=O)NCC(=O)OC(C)(C)C)c2C1=O", "Potency": "inactive"}
{"smiles": "Nc1scc[n+]1Cc1cccc2cccnc12", "Potency": "inactive"}
{"smiles": "CCOC(=O)CSc1nc2ccc(C)cc2[nH]1", "Potency": "inactive"}
{"smiles": "O=C(COC(=O)c1ncc(Cl)c(Cl)c1Cl)NCc1cccs1", "Potency": "inactive"}
